# The list is not random: actives were taken first. Their share in the collection is about 2.8%.
# MITF TRPM1 inh: inhibitors of MITF-dependent TRPM1 promoter reporter, primary screen, cell-based, SK-MEL-5, single point, luciferase | inhibition, % at 12.5 µM | SK-MEL-5 TRPM1 promoter luciferase, 24 h | actives 0.83% (n = 330,000) | AID 488899, 2010;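 active = mean inhibition across replicates of 60% or more, whatever share of single replicates reaches that level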
# B2AR ag: beta2AR agonists driving receptor internalization, primary screen, cell-based, FAP fluorogen, flow cytometry | Beta-2 adrenergic receptor (Homo sapiens), P07550 | actives 0.43% (n = 340,000) | response, % (test concentration not listed) | Am2.2-beta2AR cells;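 active = response above a set limit, near 3 SD of response in nonfluorescent compounds, cut at about 42% in these data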
# Target sequence (P07550 whole entry, looked up): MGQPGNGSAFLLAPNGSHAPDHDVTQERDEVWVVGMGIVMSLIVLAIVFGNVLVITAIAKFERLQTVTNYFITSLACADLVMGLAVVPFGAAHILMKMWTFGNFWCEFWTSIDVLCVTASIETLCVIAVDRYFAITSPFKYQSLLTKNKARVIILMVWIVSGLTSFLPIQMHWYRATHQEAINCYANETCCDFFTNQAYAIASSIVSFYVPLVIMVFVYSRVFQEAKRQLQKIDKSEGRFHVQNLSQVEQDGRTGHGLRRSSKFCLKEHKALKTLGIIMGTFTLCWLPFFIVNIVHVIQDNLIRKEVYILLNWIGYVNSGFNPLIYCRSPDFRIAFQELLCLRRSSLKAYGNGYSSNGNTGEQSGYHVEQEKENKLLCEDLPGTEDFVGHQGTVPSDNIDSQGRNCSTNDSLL
# HIF-2a inh: HIF-2a reporter inhibitors, primary screen, luminescence, 786-0 RCC cells | actives 0.72% (n = 360,000) | 786-0 RCC cells HIF-2a reporter, luciferase luminescence, overnight | AID 624352, 2012 | inhibition, % at 18.8 µM;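 active = inhibition of the luminescence signal of 40% or more relative to plate controls, in a single-dose primary screen at 18.75 µM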
# Peg3 prom inh: Peg3 promoter-driven luciferase inhibitors, primary screen, cell-based, HeLa, luciferase luminescence; HeLa PEG-Prom luciferase reporter, overnight; actives 1.7% (n = 360,000); inhibition, % at 20 µM;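 active = inhibition of at least 50% at 20 µM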
# KKLEB cytotox: cytotoxicity in KKLEB CF airway cells, primary screen, cytotoxicity control for CF NF-kB inhibitor project, cell-based, uHTS, fluorescence assay plates; KKLEB CF airway cells viability, ATPlite luminescence, overnight; hits give low values; cells stimulated with P. aeruginosa culture filtrate; activity change (cytotoxicity), % at 5 µM; actives 0.36% (n = 360,000);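 active = corrected activity change at or below -50% at 5 µM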
# CF NFkB inh: inhibitors of PAF-induced NF-kB signaling, primary screen, cell-based, GFP fluorescence, uHTS; actives 0.86% (n = 360,000); inhibition, % at 5 µM; KKLEB NF-kB-GFP reporter, GFP fluorescence overnight;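 active = at least 50% inhibition at 5 µM, scaled per plate between neutral and stimulator controls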;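 note: PAF is a Pseudomonas aeruginosa culture filtrate used as stimulus; plate controls were PAF-stimulated DMSO wells for no effect and unstimulated DMSO wells for full effect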
# An asterisk follows results filed as active; . = no result given.
SMILES,MITF TRPM1 inh,B2AR ag,HIF-2a inh,Peg3 prom inh,KKLEB cytotox,CF NFkB inh
Cc1cccc(CSc2nc(N)c(C#N)c(-c3cccs3)c2C#N)c1,7.9,4.9,24.6,63.0*,-20.4,18.8
Cc1cc(SCC(=O)N/N=C/c2ccc(O)c(O)c2O)c(C)cc1Br,65.5*,-1.6,22.7,41.4,-6.1,-8.7
COc1ccc2o/c(=N\O)c(C(=O)Nc3ccccc3OC)cc2c1,31.8,53.4*,-42.0,-19.9,-2.3,8.5
Cc1nn(-c2ccccc2)c2c1C(c1ccc(O)c(O)c1)N1C(=N2)C(Nc2ccccc2)=Nc2ccccc21 (stereo unspecified),-0.6,-6.1,18.4,21.4,-0.5,-11.8
O=C(C[C@@H]1C/C=C/CC[C@H](Cc2ccc(F)cc2)C(=O)OC[C@@H](Cc2ccccc2)NC1=O)N[C@H](CO)Cc1ccccc1,90.8*,14.2,9.2,81.6*,-91.0*,62.3*
CN(Cc1ccc(C(F)(F)F)cc1)C(=O)[C@H]1O[C@@H](n2ccc(=O)[nH]c2=O)[C@H](O)[C@@H]1O,.,.,6.7,6.9,11.8,-6.2
O=C(C1=C(O)C(=O)N(CCN2CCOCC2)C1c1ccc(F)cc1)c1cc2ccccc2o1 (stereo unspecified),-0.5,75.3*,-8.6,-33.1,7.7,-15.5
COc1c(C)cc(C(O)c2ncc(-c3ccccc3C)[nH]2)cc1C (stereo unspecified),.,.,13.7,20.9,-7.5,9.7
CC(C)C(NC(=O)C12CC3CC(CC(C3)C1)C2)C(=O)N/N=C/C1=C(N2CCOCC2)C(=C\c2ccc([N+](=O)[O-])cc2)/CC1 (stereo unspecified),-6.1,-3.1,4.9,29.6,-99.7*,91.2*
CC(C)C(=O)N1CCN(c2ccc(NC(=O)c3ccc(Br)o3)cc2)CC1,-14.0,6.2,-18.6,-5.1,8.1,4.9
COc1ccc(C(NC(=O)c2cc(OC)ccc2OC)c2ccccc2)cc1 (stereo unspecified),4.5,-7.4,14.0,33.0,-18.9,2.8
NC(c1ccccc1)c1csc(Nc2ccc(C(=O)c3ccccc3)cc2)n1 (stereo unspecified),.,.,-14.6,22.5,-14.3,23.6
CC(C)NC(=O)C1(C)CCN1C(=O)c1c(F)cccc1F (stereo unspecified),.,.,11.4,9.9,5.0,-7.9
O=C(NC1CCCC1)C(c1ccco1)N1CCC(O)(c2ccc(Cl)cc2)CC1 (stereo unspecified),.,.,1.1,.,.,.
COC1(OC)C(/C=C/c2ccc(Cl)cc2)C(C#N)(C#N)C1(OC)OC (stereo unspecified),13.9,-1.5,13.3,62.9*,-60.3*,56.9*
COc1ccc(/C=C(/NC(=O)c2ccco2)C(=O)N2CCOCC2)cc1,6.3,49.4*,7.1,3.7,5.9,10.1
O=C(COc1ccccc1CNC[C@H]1O[C@@H](n2ccc(=O)[nH]c2=O)[C@H](O)[C@@H]1O)N1CCCCC1,.,.,4.1,4.1,-5.9,-8.6
O=C(Nc1ccccc1)C1=C(Nc2ccccc2)CSC1,.,.,-31.4,-58.6,-24.6,18.5
O=C(c1ccccc1)C(CN1CCCCC1)c1ccccc1 (stereo unspecified),97.2*,28.7,27.3,103.5*,-62.9*,84.9*
O=C(/C=C/c1cccc([N+](=O)[O-])c1)N1CCN(c2ccccn2)CC1,13.9,-2.0,10.2,14.0,-19.9,9.6
Nc1nc2c(ncn2[C@@H]2O[C@H](CNS(=O)(=O)N3CCCC3)[C@@H](O)[C@H]2O)c(=O)[nH]1,.,.,-4.8,2.0,1.6,-63.0
CC(C)OC(=O)c1ccccc1C(=O)c1ccc(N)c([N+](=O)[O-])c1,-1.7,-2.5,19.3,12.0,-3.4,2.2
COc1ccc(NC(=O)CSc2ncnc3c2sc2ccccc23)c(OC)c1,-11.0,11.0,15.1,44.8,-55.4*,53.1*
O=C(CCCN1C(=O)/C(=C\c2cccs2)SC1=S)Nc1ccc(O)cc1C(=O)O,6.0,0.7,32.4,53.2*,5.5,16.2
COc1ccc(/C=C/C(=O)Oc2ccc(C)c(C)c2)cc1OC,-10.0,10.4,-14.0,-30.0,9.4,-5.6
SMILES,MITF TRPM1 inh,B2AR ag,HIF-2a inh,Peg3 prom inh,KKLEB cytotox,CF NFkB inh
COCCN1C(=O)c2oc3ccccc3c(=O)c2C1c1ccc(OC)c(OC)c1 (stereo unspecified),1.1,-2.6,3.5,-6.8,-13.0,9.4
CN(C)CCN(C(=O)/C=C/c1cccs1)c1nc2c(F)cc(F)cc2s1,33.1,-9.8,7.3,105.8*,-30.7,31.8
CCOC(=O)C1CCN(C(=O)C2(NC(=O)NC3CCCCC3)CCCCC2)CC1,1.3,0.1,13.3,63.7*,3.8,4.6
CCOC(=O)C1CCCN(C(=O)c2ccc3sccc3c2)CC1 (stereo unspecified),.,.,-6.8,1.4,-4.1,10.6
CC1(CN2CCCC2)CCC(NC(=O)C(c2ccccc2)c2ccccc2)C(C)(C)O1 (stereo unspecified),.,.,-1.8,2.9,-3.1,-9.7
O=C(Nc1ccccc1)c1ccccc1Oc1ccc(C(F)(F)F)cc1[N+](=O)[O-],6.7,12.0,6.0,56.1*,4.4,-4.5
CCC(C)c1ccc(C(C)NC(=S)NCc2ccc(F)cc2)cc1 (stereo unspecified),-2.2,1.6,3.5,51.1*,-10.6,43.6
C[C@H](CO)N1C[C@H](C)[C@@H](CN(C)S(=O)(=O)c2ccc3ccccc3c2)OCc2cnnn2CCCC1=O,.,.,14.0,2.1,-2.9,-6.2
Cc1nn(CC(=O)NCCCN2CCC(N3CCCCC3)CC2)c(=O)c2cc(-c3ccccc3)nn12,-22.4,-2.2,5.0,77.9*,-8.4,-7.1
COc1ccc(C(=O)NCCCC2CCCC2)cc1OC1CCN(C(C)C)CC1,.,.,-16.5,4.6,-0.6,-2.3
O=Cc1cc2ccccc2nc1SCc1ccc(Cl)cc1,47.9,45.5*,-1.9,23.8,-11.2,47.4
CCOc1ccccc1NC(=O)c1cc(-c2cc(OC)c(OC)c(OC)c2)nc2ccccc12,9.6,9.8,11.5,45.2,-7.7,-8.4
COC(=O)c1ccccc1NC(=O)Nc1ccc(C(=O)N2CCCC2)cc1,5.7,-9.2,35.3,58.1*,1.3,-3.0
Cc1cc(NC(=O)CSc2nc(C3CCCCC3)nc3ccccc23)no1,-4.1,-8.6,37.3,28.1,-13.0,37.4
CCOc1ccccc1NC(=O)C(=O)N/N=C/c1cc(Br)ccc1O,59.1,12.6,-0.6,52.6*,-21.0,31.1
Cc1ccc(/C=C/C(=O)NCCCN2CCN(CCCNC(=O)/C=C/c3ccc(C)cc3)CC2)cc1,9.6,4.3,-9.3,-11.3,1.6,-0.7
O=C1C=CC(=O)N1c1ccc(O)cc1,7.1,8.2,-1.2,109.8*,0.8,11.6
Cc1cccc(NC(c2ccc(C)s2)c2ccc3ccc(C)nc3c2O)n1 (stereo unspecified),14.9,29.6,65.8*,44.8,-22.9,40.9
O=S(=O)(Nc1cc(C(F)(F)F)ccc1N1CCOCC1)c1ccccc1,5.7,4.1,13.4,2.7,2.1,8.4
COc1ccccc1-c1ccc2c(c1)C(C)(Cc1cccc(F)c1)C(=O)N2 (stereo unspecified),.,.,21.5,22.8,-11.4,6.3

# Screening results from PubChem.
